RORg inh – qHTS for inhibitors of ROR gamma transcriptional activity. Nuclear receptor ROR-gamma (Mus musculus), P51450. Drosophila S2 Gal4-RORgamma UAS-luciferase reporter, 20 h. Potency, µM (series often up to 53.6 µM), inactives show at the top dose activity change, negative = inhibition, most hits filed as inhibitors. 310,000 tested, 5.4% active. AID 2551, 2010; further: potency means the concentration at half of the fitted maximal effect; on the % scale 0 is the no-effect control and ±100 the full control effect; nearly all actives have a fitted effect of over 60% in size
Target sequence (P51450 whole entry, looked up, the tested form may be a part): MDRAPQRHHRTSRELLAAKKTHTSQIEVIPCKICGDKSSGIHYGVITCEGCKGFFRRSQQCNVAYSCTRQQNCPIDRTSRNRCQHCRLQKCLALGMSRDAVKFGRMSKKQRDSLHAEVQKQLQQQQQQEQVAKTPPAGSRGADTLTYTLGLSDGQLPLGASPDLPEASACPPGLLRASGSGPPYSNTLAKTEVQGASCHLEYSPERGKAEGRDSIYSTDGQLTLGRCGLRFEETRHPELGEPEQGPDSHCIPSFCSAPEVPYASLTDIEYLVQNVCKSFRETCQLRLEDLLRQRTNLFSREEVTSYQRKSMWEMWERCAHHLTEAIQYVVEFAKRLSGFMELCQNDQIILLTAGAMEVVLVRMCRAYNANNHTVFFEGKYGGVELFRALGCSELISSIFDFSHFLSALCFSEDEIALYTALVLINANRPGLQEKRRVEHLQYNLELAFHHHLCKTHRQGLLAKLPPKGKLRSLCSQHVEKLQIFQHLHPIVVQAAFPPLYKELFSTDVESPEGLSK
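Luminescence from a UAS-regulated Photinus luciferase reporter in stably transfected Drosophila Schneider cells is measured; decreased signal marks ROR gamma inhibition. Fusion expression is induced by 700 uM copper sulfate for 20 hr.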
Gal4-VP16 FLuc – VP16 counterscreen qHTS for inhibitors of ROR gamma transcriptional activity. Potency, µM (highest dose often 53.6 µM), for inactives: at the highest dose activity, negative = inhibition, usual class: inhibitors. AID 2546, 2010. 310,000 tested, 3.5% active. Drosophila S2 Gal4-VP16 UAS-luciferase, luminescence, 20 h;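 further: Gal4-VP16 expression switched on by copper sulfate through the metallothionein promoter; potency means the concentration at half of the fitted maximal effect; on the % scale 0 is the no-effect control and ±100 the full control effect; nearly all actives have a fitted effect of over 50% in size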
IL-1B inflam inh – qHTS for Inhibitors of Inflammasome Signaling: IL-1-beta AlphaLISA Primary Screen | AID 743279, 2014 | 360,000 tested, 4.7% active | THP-1 LPS/ATP IL-1B secretion, AlphaLISA, 16 h; hits give low values | activity change, % at 57.5 µM; in the data active means activity change below about -50%; inconclusive means mostly about -30% to -49%; further: on the % scale 0 is the no-effect control and ±100 the full control effect
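Secreted IL-1B measured by AlphaLISA bead assay after 16 h compound exposure of THP-1 cells; compounds (final up to 57.5 uM) added 1 h before LPS (250 ng/mL) and ATP (1.25 mM) stimulation; lower signal means less secretion.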
SW480 rerep – A quantitative high throughput screen for small molecules that induce DNA re-replication in SW480 colon adenocarcinoma cells; SW480 DNA re-replication, Hoechst DNA content imaging, 48 h; Potency, µM (top dose mostly 46.1 µM), for the others: at the highest dose re-replication activation, most hits filed as activators; 340,000 tested, 1.8% active; further: potency means the concentration at half of the fitted maximal effect; % of control where 0% means no effect; nearly all actives have a fitted effect of over 55% in size
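Treated cells incubate 48 hr (37 C, 5% CO2), are stained 40 min with Hoechst, and nuclear fluorescence is enumerated; a rise in nuclei with high DNA signal marks re-replication.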
MCF10A rerep – A quantitative high throughput screen for small molecules that induce DNA re-replication in MCF 10a normal breast cells; MCF 10A DNA re-replication, Hoechst nuclear intensity, 48 h; Potency, µM (series often up to 46.1 µM), without a hit: top-dose activity, positive = re-replication, actives largely listed as activators; 350,000 tested, 2.9% active; AID 624296, 2012; further: potency means the concentration at half of the fitted maximal effect; % of control where 0% means no effect; nearly all actives have a fitted effect of over 50% in size
Starred values were filed as active, the others as inactive; i = inactive; ? = inconclusive; nt = not tested or not shown; [ ] = dose if it differs, or a comment. Rows were chosen to be rich in hits. Some 11% of all compounds tested hit in one or more screens of this group. Unless noted, the call rests on the fitted dose curve; in most records, active means well fitted curve in the direction sought with a large enough effect; inconclusive means small, poorly fitted or top-dose-only effect, or another doubt; inactive means no such curve, though single readings can be large; an effect the other way counts as inactive or inconclusive.

SMILES | RORg inh | Gal4-VP16 FLuc | IL-1B inflam inh | SW480 rerep | MCF10A rerep
Cc1ccccc1-n1ncc2c(SCC(=O)N3c4ccccc4CC3C)ncnc21 (centres undefined) | 24% | -8% | -92* | ? | 10%
Cc1cc(C)c(C(N)=O)c(SCC(=O)c2cc(C)n(-c3cc(C)on3)c2C)n1 | nt | nt | 23 | ? | 21µM*
CCc1n[nH]c(=S)n1/N=C/c1c(O)ccc2ccccc12 | ? | 20µM* | 6 | -3% | 9%
CC(NC(=O)c1ccco1)c1nc(-c2ccc(Cl)cc2)no1 (centres undefined) | 30% | -12% | -7 | 0% | -3%
COc1cccc(CN(Cc2ccco2)C(c2ccc(F)cc2)c2nnnn2C(C)(C)C)c1 (centres undefined) | -3% | 2.8µM* | ? | 4% | ?
O=C(Nc1ccc(Cl)cc1)Nc1nnc(-c2ccncc2)s1 | 20%[10 µM] | 2% | ? | -3% | ?
COC(=O)CSc1[nH]c2ccccc2c1[N+](=O)[O-] | 7% | -6% | 5 | -3% | 15µM*
NCCc1c(-c2ccccc2)n(-c2ccccc2)c2ccccc12 | ? | ? | -97* | ? | ?
COc1ccc(OC)c(S(=O)(=O)NNC(=S)Nc2ccc3c(c2)OCO3)c1 | 10µM* | ? | i | ? | -2%
CC1(C)Cc2c(sc(NC(=O)c3ccc4ncsc4c3)c2C(N)=O)C(C)(C)N1 | ? | ? | -215* | ? | ?
C[C@H]1CN([C@@H](C)CO)C(=O)c2cccc(NC(=O)c3nc4ccccc4s3)c2O[C@H]1CN(C)C(=O)Nc1ccc(F)cc1 | nt | nt | ? | 8%[9.22 µM] | -17%
CN(C)CCCN(C(=O)/C=C/c1cccs1)c1nc2ccc(F)cc2s1 | ? | ? | -104* | ? | 23µM*
Cc1cc(C)c2nc(C)cc(N/N=C/c3ccc(O)cc3)c2c1 | ? | 4.5µM* | -98* | 4.1µM* | 15µM*
CN1C(=O)[C@H]2[C@@H](c3ccc(C(F)(F)F)cc3)N[C@]3(CCCN(Cc4ccc(C(F)(F)F)cc4)C3=O)[C@H]2C1=O | nt | nt | -4 | nt | nt
COc1cc2cc(OC(C)=O)c3cc4c(cc3c2c(OC)c1OC)OCO4 | nt | nt | 13 | nt | nt
C/C(=N\NC(=O)c1nn(C)c(C)c1Br)c1ccc(NC(=O)C2CCCC2)cc1 | 5.6µM* | ? | 0 | 24% | 7%
CCOC(=O)C(=Cc1ccc(-n2ccnc2)cc1)C(=O)OCC | ? | ? | -93* | 6.5µM* | 2.6µM*
CCc1c(C)sc2nc3c(C(=O)N4CCOCC4)cc(C(=O)c4ccccc4O)cn3c(=O)c12 | 17% | 2% | -64* | 1% | -1%
CN(C)C(=O)CCc1ccc2c3c([nH]c2c1)[C@]1(CCc2ccccc2)[C@@H](C(=O)N2CCCCC2)C[C@H](CC(=O)NCc2cccc(C(F)(F)F)c2)C(=O)N1CC3 | nt | nt | -71* | 16% | -14%
COc1ccc(C(=O)Nc2nc3ccc4nc(C)sc4c3s2)cc1 | ? | 3% | -10 | -19% | -6%
CN(CCc1ccccc1)c1cc2c(c3c1ccn3C)C1CCC2C1 (centres undefined) | nt | nt | 5 | nt | nt
C#CCN(C[C@H]1[C@H](OC(=O)NCc2ccco2)[C@H](OC(=O)NCc2ccco2)C[C@@H](C(=O)OC)[C@H]1C(=O)OC)S(=O)(=O)c1ccc(C)cc1 | nt | nt | -72* | nt | nt
Cc1[nH]n(-c2ccccc2)c(=O)c1CCO | -33% | 0% | 2 | -15% | 0%
O=C(C1CC1)N1CCC(C(O)(c2ccccc2)c2ccccc2)CC1 | 22% | -9% | 3 | -1% | 5%
NC(=O)c1cc(-c2ccccc2)sc1NC(=O)CN1CCCCC1 | ? | -28% | -51* | 2% | ?
SMILES | RORg inh | Gal4-VP16 FLuc | IL-1B inflam inh | SW480 rerep | MCF10A rerep
COc1ccccc1N(CC(=O)Nc1ccc2c(c1)OCCO2)S(=O)(=O)c1ccc(C)cc1 | 10% | 10% | -10 | -5% | 14%
Cc1onc(-c2c(F)cccc2Cl)c1C(=O)Nc1cc(S(=O)(=O)N2CCCCC2)ccc1O | nt | nt | -17 | 9% | ?
Cc1cc(C)c2nc(N3C(=O)C(O)=C(C(=O)c4ccco4)C3c3ccc(O)cc3)sc2c1 (centres undefined) | nt | nt | 6 | -9% | ?
CCCN1CCC(C)(C(=O)Nc2cccc(OC(C)C)c2)C1 (centres undefined) | nt | nt | 30 | nt | nt
COc1ccc(C(C)NC(=O)c2ccc(Cl)cc2)cc1OC (centres undefined) | 28% | -4% | 0 | 8% | -42%
Cc1cc(C=O)c(C)c2c1[nH]c1ccccc12 | nt | nt | -57* | 0% | 14%
COc1cccc(/C=C2/SC(=S)N(CC(=O)NNC(=O)c3ccccc3OC)C2=O)c1 | 10µM* | ? | 0 | -1% | 11%
CCOC(=O)C1=CCN(S(=O)(=O)c2ccccc2C)C1c1ccc(Cl)c(Cl)c1 (centres undefined) | nt | nt | 4 | nt | nt
NCCc1cnc(-c2cccc(C(F)(F)F)c2)[nH]1 | 2% | 5% | nt | nt | nt
c1ccc2c(OCCCCN3CCCC3)cccc2c1 | -19% | 5% | -2 | -11% | 2%
COc1ccc(NC(C)C(=O)N/N=C/c2ccccc2OCc2cccc(Br)c2)cc1 (centres undefined) | 3% | 14% | -64* | ? | ?
c1nc(Nc2ccc(N3CCOCC3)cc2)c2ccsc2n1 | 21% | ? | -10 | 1% | -9%
CN(C)S(=O)(=O)c1ccc2c(c1)C(=O)c1cc(S(=O)(=O)N(C)C)ccc1CC2 | nt | nt | nt | -2% | 21%
CC(C)C[C@H]1CNC(=O)C(=O)N1CC1CCN(CCc2ccc(-c3ccccc3)cc2)CC1 | nt | nt | -67* | -30% | ?
NC(=O)c1ccccc1NC(=O)CN1CCCCCC1 | ? | -6% | 33 | -11% | 11%
Cn1cccc1CNC(=S)Nc1cc(F)cc(F)c1 | 3% | -13% | 15 | ? | -2%
Cn1c(/C(C#N)=C(\O)c2cccc(F)c2)nc2ccccc21 | 7.1µM* | 7.1µM* | 2 | 114% | 20%
Cc1ccc(C)c(N2CCN(CCCNC(=O)Cn3cc4c(n3)CCCCC4)CC2)c1 | 13µM* | 20µM* | ? | 13% | ?
COc1ccc(-c2oc3cccnc3c2C#CCO)cc1 | ? | -6% | 0 | 2% | -47%
COc1ccc(/C=C(/NC(=O)c2ccccc2)c2nc3ccccc3[nH]2)cc1OC | 21% | -12% | 33 | ? | 21µM*
COc1cc2c(C)nc3c(c(C)nn3-c3ccccc3)c2cc1OC | -4% | 3% | 16 | -2% | 4%
CCOCCCn1c(SCC(=O)Nc2cccc(OC)c2)nc2ccccc2c1=O | 8% | -1% | 0 | -1% | 0%
Cc1cc(N/N=C/c2c[nH]c3ccccc23)c2ccccc2n1 | 0% | -10% | 12 | -6% | 0%

Screening data from PubChem BioAssay.
